This is a sample that favours compounds with a hit; in the whole collection about 4% have one here.
GDH-TPI inh – GDH-TPI coupling enzyme inhibitors, primary screen, artefact control for M. tuberculosis FBA inhibitor project, biochemical, absorbance, full deck. inhibition, % at 4.8 µM. GDH-TPI coupled enzyme counterscreen, NADH absorbance. hit rate 1.2% among 360,000
Mtb betalactam – beta-lactam sensitization of Mtb H37Rv, H37Rv; hit rate 0.27% among 330,000; inhibition, % at 25 µM; M. tuberculosis H37Rv growth with meropenem, percent inhibition; call rule not given here;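 also: growth measured after seven days incubation then overnight dye step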
CCHFV vOTU inh – CCHFV vOTU protease inhibitors, primary screen, biochemical, Pep-AMC substrate, fluorescence; Crimean-Congo hemorrhagic fever virus L polyprotein viral ovarian tumor (vOTU) protease …; inhibition, % at 11.5 µM; hit rate 0.55% among 370,000; AID 651958, 2012
MazF activator – activators of E. coli MazEF toxin-antitoxin RNase, primary screen, biochemical, fluorescence, uHTS | FAM/BHQ RNA-DNA oligo cleavage fluorescence, 5 h | activation, % at 20 µM | hit rate 0.32% among 350,000; in the data active = activation above about 50%
Target sequence (P0AE70 whole entry, looked up): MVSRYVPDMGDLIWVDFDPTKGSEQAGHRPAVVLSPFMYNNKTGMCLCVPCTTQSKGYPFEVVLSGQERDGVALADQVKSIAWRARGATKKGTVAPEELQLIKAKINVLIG
FBA Mtb inh – Mtb FBA enzyme inhibitors, primary screen, biochemical, fluorescence, strain H37Rv | Fructose-bisphosphate aldolase (Mycobacterium tuberculosis (strain ATCC 25618 / H37Rv)), … | purified M. tuberculosis FBA, fluorescence read-out | inhibition, % at 1 µM | hit rate 2.3% among 360,000 | AID 588726, 2011; in the data active = inhibition above about 27%
Target sequence (P9WQA3 whole entry, looked up): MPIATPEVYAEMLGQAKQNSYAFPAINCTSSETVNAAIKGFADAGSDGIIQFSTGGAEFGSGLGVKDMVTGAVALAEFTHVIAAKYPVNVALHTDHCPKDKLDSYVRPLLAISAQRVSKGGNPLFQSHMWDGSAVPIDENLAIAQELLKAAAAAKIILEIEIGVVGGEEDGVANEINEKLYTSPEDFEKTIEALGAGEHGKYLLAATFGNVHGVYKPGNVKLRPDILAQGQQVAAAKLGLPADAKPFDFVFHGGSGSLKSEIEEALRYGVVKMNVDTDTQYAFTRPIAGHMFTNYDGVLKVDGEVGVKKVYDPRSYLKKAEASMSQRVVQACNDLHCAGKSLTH
Of the large screens only hits and unclear results are named; the others gave an inactive call. Rule as the data show it, unless noted: active = inhibition above about 30%; inactive = the rest.

CC(C)CC1NC(=O)c2cc3ccccc3cc2-n2c1nc1ccc(Cl)cc1c2=O (centres undefined)	none (no result: Mtb betalactam)
CN(C)/C=N/c1ncc(C(=O)c2ccc3ccccc3c2)s1	none
Cc1ccc(-n2c(SCC(=O)NN=Cc3c[nH]c4ccccc34)nnc2-c2ccccc2)cc1	none (no result: GDH-TPI inh, Mtb betalactam, MazF activator, FBA Mtb inh)
CC(C)C(=O)Nc1ccc2nn(-c3ccccc3)nc2c1	FBA Mtb inh active
COc1ccc(-c2cc(C(F)(F)F)nc(SCCC(=O)N3CCN(C)CC3)n2)cc1	none (no result: Mtb betalactam)
CCOP(=O)(OCC)c1nc(-c2cccc3ccccc23)oc1N1CCOCC1	FBA Mtb inh active
COC(=O)COc1cc(OCC(=O)OC)c2c(C)c(Cl)c(=O)oc2c1	FBA Mtb inh active
COC(=O)[C@]12C[C@H](CC(=O)NCc3ccc(C)o3)C(=O)N(Cc3ccco3)C1=C[C@H](C(C)(C)C)O[C@@H]2C	none (no result: GDH-TPI inh, Mtb betalactam, MazF activator, FBA Mtb inh)
CCOC(=O)c1oc2nc3c(cc2c1N)CCCC3	none
COc1ccc(/C=C(\C#N)C(=O)Nc2cccnc2)cc1	GDH-TPI inh 32
Fc1ccccc1N1CC(c2ccccc2)C(c2cccs2)=N1 (centres undefined)	FBA Mtb inh 161.0
COC(=O)C1=C(C)N(Cc2ccc(C(F)(F)F)cc2)C(=NCc2ccccc2)NC1c1ccc(C(F)(F)F)cc1 (centres undefined)	none (no result: GDH-TPI inh, Mtb betalactam, MazF activator, FBA Mtb inh)
CC(C)(C)NC(=O)C1Cc2ccccc2CN1C(=O)Nc1cccc(Cl)c1 (centres undefined)	MazF activator 113
COc1ccc(-c2cc(-c3ccccc3)[n+](C)c(-c3ccccc3)c2)cc1	FBA Mtb inh 35
COc1cccc(N=Cc2c(O)n(-c3cccc(C)n3)c(=O)c3ccccc23)c1	none
COc1ccc(C(CNC(=O)c2cc3ccccc3cc2OC)N2CCCC2)cc1 (centres undefined)	GDH-TPI inh 33.7
Cc1ccsc1S(=O)(=O)n1c(CN2CCOCC2)nc2ccccc21	none (no result: GDH-TPI inh, Mtb betalactam, MazF activator, FBA Mtb inh)
N#Cc1c(-c2ccccc2)nc(SCC(=O)N(c2ccccc2)c2ccccc2)[nH]c1=O	none
C=CCOc1ccc(/C(O)=C2\C(=O)C(=O)N(CCOC)C2c2cccnc2)cc1 (centres undefined)	GDH-TPI inh 34
COc1ccc(/C=N/N(CCC(=O)NC(C)(C)C)C2=NS(=O)(=O)c3ccccc32)cc1	GDH-TPI inh 47
O=C(O)c1ccc(C2SCC(=O)N2Cc2ccccc2)cc1 (centres undefined)	none
Cc1cc(/C=C(\C#N)C(=O)NCc2ccco2)c(C)n1-c1cccnc1	GDH-TPI inh 31
N#CCc1ccc(NC(=O)/C=C/c2ccc([N+](=O)[O-])o2)cc1	GDH-TPI inh 34 (no result: Mtb betalactam, CCHFV vOTU inh)
CC(=O)Nc1nc2nc(-c3ccccc3)cc(-c3ccccc3)n2n1	FBA Mtb inh 60
COc1ccc(-c2nn(-c3ccccc3)cc2/C=N/NC(=O)c2cccc(S(=O)(=O)Nc3ccccc3Cl)c2)cc1	GDH-TPI inh 32
O=C1NC(=O)/C(=C/c2cccc3ccccc23)S1	GDH-TPI inh 37
COc1cccc2cc(-c3nc(-c4cccs4)cs3)c(=O)oc12	MazF activator 99.0
CC(=O)Nc1sc2c(c1-c1nc3ccccc3s1)CCN(C(C)C)C2	GDH-TPI inh 33 (no result: CCHFV vOTU inh)
COC(=O)[C@]12C[C@H](CC(=O)N3CCSCC3)C(=O)N(Cc3ccc4c(c3)OCO4)C1=C[C@H](COCc1ccccc1)O[C@@H]2C	none (no result: GDH-TPI inh, Mtb betalactam, MazF activator, FBA Mtb inh)
Cc1cccc(NC(=S)NC(=O)/C=C/c2ccco2)n1	GDH-TPI inh 33
O=C(C1=C(O)C(=O)N(CCN2CCOCC2)C1c1ccc(F)cc1)c1cccs1 (centres undefined)	none
COC(=O)[C@]12C[C@H](CC(=O)NCc3ccc(C)o3)C(=O)N(Cc3ccc4c(c3)OCO4)C1=C[C@H](C(C)(C)C)O[C@@H]2C	none (no result: GDH-TPI inh, Mtb betalactam, MazF activator, FBA Mtb inh)
O=C(Nc1c(-c2ccc(F)cc2)nc2ncccn12)C1CC1	none (no result: GDH-TPI inh, Mtb betalactam, MazF activator, FBA Mtb inh)
C#CCNC(=O)C[C@@H]1C[C@@](CCC(=O)OCC)(C(=O)OCC)C2=CCCCN2C1=O	none (no result: GDH-TPI inh, Mtb betalactam, MazF activator, FBA Mtb inh)
COc1ccc(-c2cc(C(F)(F)F)nc(SCC(=O)NCc3ccco3)n2)cc1OC	GDH-TPI inh 30.7
O=C(/C=C/NCc1cccnc1)c1ccc(-c2ccccc2)cc1	GDH-TPI inh 36
CN(CC(=O)Nc1ccccc1Cl)CC(=O)N(C)c1c(N)n(Cc2ccccc2)c(=O)[nH]c1=O	none
COC(=O)[C@]12C[C@H](CC(=O)NCc3ccc(C)o3)C(=O)N(CCC3=CCCCC3)C1=C[C@H](C(C)C)O[C@@H]2C1CC1	none (no result: GDH-TPI inh, Mtb betalactam, MazF activator, FBA Mtb inh)
COc1cc2c(cc1OC)C(c1c(Cl)cccc1Cl)=NCC2	none (no result: GDH-TPI inh, Mtb betalactam, MazF activator)
Fc1ccc(-c2ccnc3nc(-n4cccc4)nn23)cc1	none
COc1ccc(C(=O)C2(C(=O)NCc3ccccc3)CC(c3ccccn3)=NO2)cc1 (centres undefined)	none (no result: GDH-TPI inh, Mtb betalactam, MazF activator, FBA Mtb inh)
CC1CCN(c2ccc3c(c2)S(=O)(=O)c2cccc(C(=O)NCc4ccc(F)cc4)c2C3=O)CC1	MazF activator active
COc1cc(/C=C2\SC(=O)NC2=O)ccc1Oc1cnccn1	GDH-TPI inh 36
CCOP(=O)(OCC)c1nc(-c2ccccc2Cl)oc1N1CCOCC1	none
COC(=O)[C@]12C[C@H](CC(=O)NCc3ccc(C)o3)C(=O)N(Cc3cccc4ccccc34)C1=C[C@H](C(C)(C)C)O[C@@H]2C	none (no result: GDH-TPI inh, Mtb betalactam, MazF activator, FBA Mtb inh)
CC1CC(C)CN(C(=O)COC(=O)c2ccc(Cl)nc2)C1 (centres undefined)	none (no result: Mtb betalactam)
O=C(c1cc2c(=O)n3ccccc3nc2s1)N1CCc2ccccc2C1	none (no result: GDH-TPI inh, CCHFV vOTU inh, MazF activator, FBA Mtb inh)
C=CCN1C(=O)[C@H](CC(=O)NCC23CC4CC(CC(C4)C2)C3)[C@@]2(C(=O)OCC)CCCC=C12	none (no result: GDH-TPI inh, Mtb betalactam, MazF activator, FBA Mtb inh)
Oc1ccc(/C=N/NC(=S)Nc2cccnc2)cc1O	GDH-TPI inh 33.7
COC(=O)[C@]12C[C@H](CC(=O)N3CCC(c4ccccc4)CC3)C(=O)N(Cc3ccc(Cl)cc3Cl)C1=C[C@H](C(C)(C)C)O[C@@H]2C	none (no result: GDH-TPI inh, Mtb betalactam, MazF activator, FBA Mtb inh)
Cc1ccc(/C=N/NC(=O)c2ccco2)s1	GDH-TPI inh 38
CCc1cc(=O)oc2cc(OS(C)(=O)=O)ccc12	none
CC(C)CNC(=O)c1c(N)n(Cc2ccco2)c2nc3ccccc3nc12	FBA Mtb inh 55
COc1ccc(-c2nc(-c3ccncc3)no2)cc1	MazF activator 91
CCOC(=O)[C@@]12CN(C(=O)OC(C)(C)C)CC=C1N(Cc1ccc(OC)cc1)C(=O)[C@H]2CC(=O)NCc1cccc(C(F)(F)F)c1	none (no result: GDH-TPI inh, Mtb betalactam, MazF activator, FBA Mtb inh)
O=C(OC12CCCN(C1)/C(=C/c1cccc(Cl)c1)C2)c1ccccc1 (centres undefined)	none (no result: GDH-TPI inh, Mtb betalactam, MazF activator, FBA Mtb inh)
COCCCN1C(=O)C(=O)/C(=C(/O)c2ccc(OCC(C)C)cc2C)C1c1cccnc1 (centres undefined)	GDH-TPI inh 44
COc1ccc(-c2cn3cccnc3n2)cc1NC(=O)C1CC1	none (no result: CCHFV vOTU inh)
COc1cc(/C=N/NC(=S)NC2CC3CC2C2C=CCC32)ccc1O (centres undefined)	GDH-TPI inh 37
FC(F)(F)c1ccccc1/C=N/Nc1ccccn1	none
Cc1nnc(C)n1N=Cc1ccc(Cl)c([N+](=O)[O-])c1	none (no result: GDH-TPI inh, Mtb betalactam, MazF activator, FBA Mtb inh)
COc1cccc2cc(-c3nc4ccccc4[nH]3)c(=O)oc12	GDH-TPI inh 31.3
O=C(Oc1cc2oc(=O)cc(-c3ccccc3)c2cc1Cl)C1CCCCC1	FBA Mtb inh 32
CCCc1cc(-n2ccnc2)n2c(nc3ccccc32)c1C#N	MazF activator 82
CCOc1cc(/C=N/NC(=O)c2ccc(N(C)S(=O)(=O)c3ccccc3)cc2)ccc1OC	GDH-TPI inh 42
FC(F)(F)c1ccc(Cn2ccc3ccc(-c4ccc5ccn(Cc6ccc(C(F)(F)F)cc6)c5c4)cc32)cc1	none (no result: GDH-TPI inh, Mtb betalactam, MazF activator, FBA Mtb inh)
Cc1cc(N2CCN(C)CC2)nc2ccc(NC(=S)NCCC(C)C)cc12	none
